# Laboratory results reported in PubChem BioAssay AID651739 (Broad Institute, 2012).
# Hit rate of the full screen: of about 5,600 compounds, about 4,100 (73%) were called active. Inconclusive results (about 4%) are left out. So high a share suggests a set chosen from earlier hits. The list is a sample of the results. A number with no mark means an inactive call.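 How the source made its calls: active means mean replicate inhibition above about 95% and at least 55% of replicates individually reaching it (limit read from the data); inconclusive means only one of the two criteria is met; inactive means neither criterion is met.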
# Assay: T. cruzi intracellular proliferation inhibitors, confirmation, cell-based, NIH3T3 host, beta-gal parasite, luminescence, cherry-pick (AID 651739)
# Conditions: T. cruzi beta-gal in NIH3T3, GalScreen luminescence, 90 h; at 8.35 µM; stronger effect = higher value
row,SMILES,inhibition
1,CC(C)NC(=O)Nc1ccc2c(c1)C(=O)N([C@H](C)CO)C[C@H](C)[C@H](CN(C)C(=O)Nc1ccc(C(F)(F)F)cc1)OCCCC[C@@H](C)O2,110% (active)
2,C[C@@H](O)C#Cc1ccc([C@@H]2[C@H](CO)N3CCCCN(S(=O)(=O)c4ccccc4)C[C@@H]23)cc1,62.6%
3,C[C@@H]1CN([C@H](C)CO)S(=O)(=O)c2ccc(C#C[C@@H](C)O)cc2O[C@@H]1CN(C)Cc1ccc(-c2ccccc2)cc1,96.5% (active)
4,CCC(=O)N1CCCCN2[C@H](C1)[C@@H](c1ccc(-c3ccc(F)cc3)cc1)[C@@H]2CO,60.2%
5,Cc1cccc(-c2ccc([C@H]3[C@@H](CO)N4CCCCN(Cc5cncnc5)C[C@H]34)cc2)c1,84.9%
6,C[C@H]1CN([C@@H](C)CO)S(=O)(=O)c2ccc(C#CC3CCCC3)cc2O[C@@H]1CN(C)C(=O)c1cccc(F)c1,96.6% (active)
7,COc1ccc(S(=O)(=O)Nc2ccc3c(c2)C(=O)N([C@H](C)CO)C[C@H](C)[C@H](CN(C)Cc2ccc(C(F)(F)F)cc2)O3)cc1,106% (active)
8,COCC(=O)N(C)C[C@@H]1Oc2ncc(C#Cc3ccccc3OC)cc2C(=O)N([C@@H](C)CO)C[C@H]1C,109% (active)
9,COc1ccc(CN(C)C[C@H]2Oc3ccc(NS(=O)(=O)c4ccc(Cl)cc4)cc3CC(=O)N([C@@H](C)CO)C[C@H]2C)cc1,100% (active)
10,CN1C(=O)c2cc(NC(=O)Nc3ccccc3F)ccc2OC[C@H]2O[C@H](CC(=O)NCc3ccc(-c4ccccc4)cc3)CC[C@H]21,108% (active)
11,C[C@@H]1CCCCO[C@@H](CN(C)Cc2ccccc2)[C@H](C)CN([C@H](C)CO)C(=O)c2cc(NC(=O)Nc3cccc4ccccc34)ccc2O1,96.4% (active)
12,Cc1ccc(-c2ccc3c(c2)O[C@H](CN(C)C)[C@@H](C)CN([C@H](C)CO)S3(=O)=O)cc1,88%
13,C[C@@H]1CN([C@H](C)CO)C(=O)c2cc(NS(=O)(=O)c3ccc(Cl)cc3)ccc2O[C@@H](C)CCCCO[C@H]1CN(C)Cc1ccccc1,97.6% (active)
14,COc1ccc(NC(=O)Nc2ccc3c(c2)C(=O)N([C@H](C)CO)C[C@H](C)[C@H](CN(C)S(=O)(=O)c2ccc(Cl)cc2)OCCCC[C@H](C)O3)cc1,104% (active)
15,C[C@@H]1CN([C@H](C)CO)C(=O)c2cc(NS(C)(=O)=O)ccc2O[C@@H](C)CCCCO[C@H]1CN(C)S(=O)(=O)c1cn(C)cn1,-9.98%
16,Cc1ccc(-c2cnc3c(c2)C(=O)N([C@@H](C)CO)C[C@@H](C)[C@H](CN(C)Cc2ccccc2F)O3)cc1,102% (active)
17,CC(C)CC#Cc1ccc2c(c1)O[C@H](CN(C)S(=O)(=O)c1cccc(F)c1)[C@@H](C)CN([C@@H](C)CO)S2(=O)=O,88.4%
18,Cc1noc(C)c1S(=O)(=O)Nc1ccc2c(c1)C(=O)N([C@@H](C)CO)C[C@@H](C)[C@H](CN(C)S(=O)(=O)c1ccc(Cl)cc1)OCCCC[C@H](C)O2,99.1% (active)
19,COCC(=O)N1[C@H](CO)[C@@H](c2ccc(C#Cc3ccccc3F)cc2)[C@@H]1C#N,107% (active)
20,CCCNC(=O)N(C)C[C@@H]1Oc2ncc(C#Cc3ccccc3F)cc2C(=O)N([C@@H](C)CO)C[C@H]1C,112% (active)
21,COc1ccc(NC(=O)N(C)C[C@H]2OCCCC[C@H](C)Oc3ccc(NC(=O)Nc4ccc(C(F)(F)F)cc4)cc3C(=O)N([C@@H](C)CO)C[C@@H]2C)cc1,103% (active)

row,SMILES,inhibition
1,C[C@H]1CN([C@@H](C)CO)S(=O)(=O)c2ccc(C#CCN(C)C)cc2O[C@@H]1CN(C)Cc1ccc(F)cc1,109% (active)
2,COc1ccccc1-c1ccc2c(c1)O[C@@H](CN(C)C)[C@H](C)CN([C@H](C)CO)S2(=O)=O,22.8%
3,CS(=O)(=O)N1[C@@H](C#N)[C@H](c2ccc(C#CC3CCCCC3)cc2)[C@@H]1CO,103% (active)
4,C[C@@H]1CCCCO[C@H](CN(C)Cc2ccc(C(F)(F)F)cc2)[C@H](C)CN([C@H](C)CO)C(=O)c2cc(NC(=O)Nc3ccc(F)cc3)ccc2O1,96.3% (active)
5,O=C(CN1CCOCC1)N1CCCCN2[C@@H](CO)[C@H](c3ccc(/C=C/c4ccccc4)cc3)[C@@H]2C1,99.6% (active)
6,O=S(=O)(c1ccccc1)N1CC[C@@H]2[C@@H](CO)Nc3ccc(C#Cc4cccc(F)c4)cc3[C@@H]21,100% (active)
7,C[C@@H]1CN([C@@H](C)CO)C(=O)c2cc(NC(=O)Nc3ccc(C(F)(F)F)cc3)ccc2O[C@@H](C)CCCCO[C@H]1CN(C)C(=O)c1ccccc1,105% (active)
8,O=C(c1cccc(F)c1)N1CCCCN2[C@H](CO)[C@H](c3ccc(-c4ccncc4)cc3)[C@H]2C1,95.2% (active)
9,N#Cc1ccc(-c2ccc3c(c2)[C@@H]2[C@@H](CCN2C(=O)Cc2ccncc2)[C@@H](CO)N3)cc1,112% (active)
10,C[C@@H]1CCCCO[C@@H](CN(C)Cc2ccc(Cl)c(Cl)c2)[C@H](C)CN([C@H](C)CO)C(=O)c2cc(NC(=O)Nc3ccc(F)cc3)ccc2O1,88.5%
11,CN1c2ccc(-c3ccccc3)cc2[C@@H]2[C@@H](CCN2C(=O)c2ccncc2)[C@@H]1CO,100% (active)
12,O=C(c1cccnc1)N1CCCCN2[C@@H](CO)[C@H](c3ccc(C#Cc4ccccc4)cc3)[C@@H]2C1,112% (active)
13,CC(C)CC#Cc1cnc2c(c1)C(=O)N([C@@H](C)CO)C[C@@H](C)[C@H](CN(C)C(=O)Cc1ccncc1)O2,76.3%
14,COc1ccc(NC(=O)Nc2ccc3c(c2)C(=O)N([C@H](C)CO)C[C@@H](C)[C@H](CN(C)Cc2ccc(Cl)c(Cl)c2)OCCCC[C@@H](C)O3)cc1,98.8% (active)
15,CC(C)NC(=O)Nc1ccc2c(c1)C(=O)N([C@@H](C)CO)C[C@H](C)[C@H](CN(C)S(=O)(=O)c1ccc(Cl)cc1)OCCCC[C@H](C)O2,104% (active)
16,C[C@@H]1CN([C@@H](C)CO)C(=O)c2cc(C#Cc3ccccc3)cnc2O[C@H]1CN(C)C(=O)c1ccccn1,101% (active)
17,CCCC#Cc1ccc2c(c1)O[C@@H](CN(C)C(=O)c1ccccc1F)[C@H](C)CN([C@H](C)CO)S2(=O)=O,105% (active)
18,C[C@H](CO)N1C[C@H](C)[C@H](CN(C)C(=O)Nc2ccc3c(c2)OCO3)Oc2ncc(C#Cc3cccc(F)c3)cc2C1=O,85.5%
19,CO[C@H](CN(C)S(=O)(=O)c1ccc(Cl)cc1)[C@@H](C)CN(Cc1ccccc1Cl)[C@H](C)CO,110% (active)
20,O=C(C1CCC1)N1CCCCN2[C@H](CO)[C@H](c3ccc(-c4ccncc4)cc3)[C@@H]2C1,103% (active)
21,CC(C)C#Cc1ccc([C@H]2[C@H](CO)N3CCCCN(C(=O)NC(C)C)C[C@@H]23)cc1,103% (active)

row,SMILES,inhibition
1,COCC(=O)N1CC[C@@H]2[C@@H](CO)Nc3ccc(-c4cccc(C#N)c4)cc3[C@@H]21,111% (active)
2,C[C@@H]1CN([C@H](C)CO)C(=O)c2cc(C#CC3CCCCC3)cnc2O[C@@H]1CN(C)C(=O)NC1CCCC1,103% (active)
3,CN(C)C(=O)c1ccc(-c2ccc3c(c2)[C@H]2[C@H](CCN2C(=O)c2ccc4c(c2)OCO4)[C@H](CO)N3)cc1,100% (active)
4,CN(C)C(=O)c1ccc(-c2ccc([C@H]3[C@@H](CO)N4CCCCN(CC5CC5)C[C@H]34)cc2)cc1,90%
5,C[C@H]1CN([C@@H](C)CO)S(=O)(=O)c2ccc(C3=CCCCC3)cc2O[C@@H]1CN(C)Cc1ccccc1,102% (active)
6,COc1ccc(NC(=O)N(C)C[C@@H]2OCCCC[C@@H](C)Oc3ccc(NS(=O)(=O)c4ccc(Cl)cc4)cc3C(=O)N([C@H](C)CO)C[C@H]2C)cc1,104% (active)
7,Cc1cccc(-c2ccc([C@@H]3[C@H](CO)N4CCCCN(C(=O)c5ccc6c(c5)OCO6)C[C@@H]34)cc2)c1,105% (active)
8,C[C@@H]1CN([C@@H](C)CO)S(=O)(=O)c2ccc(C#Cc3ccc(F)cc3)cc2O[C@H]1CN(C)S(C)(=O)=O,85.8%
9,O=C(Nc1ccccc1)N1CCCCN2[C@H](CO)[C@@H](c3ccc(C#Cc4ccccn4)cc3)[C@H]2C1,90%
10,COc1cccc(S(=O)(=O)N2C[C@@H](O)COC[C@@H]3O[C@H](CC(=O)Nc4ccccc4)CC[C@H]32)c1,62.3%
11,CC(=O)N1CC[C@@H]2[C@H](CO)Nc3ccc(C#Cc4ccccc4F)cc3[C@@H]21,70.2%
12,C[C@@H]1CN([C@@H](C)CO)C(=O)c2cc(NC(=O)C3CCCCC3)ccc2O[C@@H](C)CCCCO[C@H]1CN(C)Cc1ccncc1,97.3% (active)
13,CN1C(=O)c2cc(NC(=O)c3cnccn3)ccc2OC[C@@H]2O[C@H](CC(=O)N[C@@H]3CCN(Cc4ccccc4)C3)CC[C@@H]21,99.8% (active)
14,Cc1cc(C(=O)Nc2cccc3c2O[C@@H](CN(C)Cc2ccc(C(=O)Nc4ccccc4N)cc2)[C@H](C)CN([C@@H](C)CO)C3=O)n(C)n1,105% (active)
15,COc1ccc(S(=O)(=O)N2CCCCN3[C@H](C2)[C@H](c2ccc(C#CCC(C)C)cc2)[C@@H]3CO)cc1,98.1% (active)
16,COc1ccccc1NC(=O)N1CCCCN2[C@H](C1)[C@H](c1ccc(-c3ccccc3)cc1)[C@@H]2CO,109% (active)
17,C[C@@H]1CCCCO[C@H](CN(C)C(=O)NC2CCCCC2)[C@H](C)CN([C@H](C)CO)C(=O)c2cc(NC(=O)Nc3ccc(F)cc3)ccc2O1,97.3% (active)
18,COc1ccc(S(=O)(=O)Nc2ccc3c(c2)C(=O)N([C@@H](C)CO)C[C@H](C)[C@@H](CN(C)Cc2ccc(C(F)(F)F)cc2)O3)cc1,88.7%
19,C[C@H](CO)N1C[C@H](C)[C@H](CN(C)C(=O)Nc2cccc3ccccc23)Oc2ncc(C#Cc3ccccc3)cc2C1=O,99.9% (active)
20,CCCNC(=O)N1[C@@H]2c3cccc(=O)n3C[C@H]1[C@H](CO)[C@H]2C(=O)NCC(F)(F)F,21.5%
